Sm TGR inh: qHTS Assay for the Inhibitors of Schistosoma Mansoni Peroxiredoxins. purified TGR, DTNB reduction, TNB absorbance 405 nm. Potency, µM (highest dose often 114 µM), hits mostly inhibitors. hit rate 3% among 360,000; further: nearly all actives have a fitted effect of over 60% in size
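First, TGR (20 nM dispensed) and NADPH were mixed with compound. Second, a 15 min room-temperature incubation followed. Third, further NADPH and then DTNB were added to start the reaction. Finally, TNB absorbance was monitored kinetically.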
AmpC inh detg: qHTS Inhibitors of AmpC Beta-Lactamase (assay with detergent); AmpC hydrolysis of nitrocefin, absorbance 480 nm, 0.01% Triton; Potency, µM (series often up to 114 µM), usual class: inhibitors; hit rate 0.041% among 370,000; P00811; further: nearly all actives have a fitted effect of over 25% in size
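AmpC (5.3 nM in the dispensed reagent) in 20 mM phosphate pH 7.0 with 0.01% (detergent screen) or 0.0001% Triton X-100 was preincubated with compounds for 15 min at room temperature. Nitrocefin was then added from an 800 uM solution, and hydrolysis was followed at 480 nm.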
Giardia FBPA inh-1: qHTS Assay for Inhibitors of Fructose-1,6-bisphosphate Aldolase from Giardia Lamblia; A8B2U2; purified Giardia FBPA; Potency, µM (highest dose often 59.6 µM), hits mostly inhibitors; hit rate 0.71% among 290,000; AID 2451, 2010; further: nearly all actives have a fitted effect of over 55% in size
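Giardia FBPA (40 nM reagent) was preincubated 10 min at RT with compound (up to 57.5 uM final), then substrate plus GAPDH/TPI/NAD/arsenate coupling system with diaphorase/resazurin was added; resorufin fluorescence (525/598 nm) was read after 20 min.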
AmpC no deterg: qHTS Inhibitors of AmpC Beta-Lactamase (assay without detergent); P00811; AmpC nitrocefin hydrolysis, absorbance 480 nm, 0.0001% Triton; Potency, µM (doses to about 57.1 µM), actives largely listed as inhibitors; hit rate 0.52% among 330,000; AID 485341, 2010; further: nearly all actives have a fitted effect of over 20% in size
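AmpC (5.3 nM in the dispensed reagent) in 20 mM phosphate pH 7.0 with 0.01% (detergent screen) or 0.0001% Triton X-100 was preincubated with compounds for 15 min at room temperature. Nitrocefin was then added from an 800 uM solution, and hydrolysis was followed at 480 nm.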
Giardia growth: qHTS Assay for Inhibitors of Fructose-1,6-bisphosphate Aldolase from Giardia Lamblia: Giardia lamblia growth inhibition; AID 2785, 2010; shares compounds with Giardia FBPA inh-1; Potency, µM (top dose mostly 57.5 µM), hits mostly inhibitors; Giardia lamblia trophozoite growth inhibition; hit rate 5% among 1,500;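 further: trophozoites exposed to compound for 48 h at 37 °C; nearly all actives have a fitted effect of over 70% in size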
Mammal cell tox: qHTS Assay for Inhibitors of Fructose-1,6-bisphosphate Aldolase from Giardia Lamblia: Mammalian cellular toxicity | Potency, µM (highest dose often 57.5 µM), most hits filed as inhibitors | shares compounds with Giardia FBPA inh-1 | mammalian cell viability counter-screen, qHTS | hit rate 4% among 1,500 | AID 2786, 2010;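 further: Chinese hamster ovary cells used as mammalian cytotoxicity surrogate; viability measured as cellular ATP by luminescence; compound exposure lasted 48 h before reading; nearly all actives have a fitted effect of over 60% in size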
Giardia FBPA inh-2: qHTS Assay for Inhibitors of Fructose-1,6-bisphosphate Aldolase from Giardia Lamblia: Primary screen confirmation; AID 2787, 2010; shares compounds with Giardia FBPA inh-1; purified Giardia aldolase enzyme activity, qHTS; hit rate 5% among 1,500; Potency, µM (top dose mostly 57.5 µM), actives largely listed as inhibitors; further: nearly all actives have a fitted effect of over 45% in size
Rabbit aldolase: qHTS Assay for Inhibitors of Fructose-1,6-bisphosphate Aldolase from Giardia Lamblia: Rabbit FBPA Selectivity; Rabbit muscle FBPA enzyme inhibition, selectivity counter-screen; shares compounds with Giardia FBPA inh-1; AID 2794, 2010; hit rate 4% among 1,500; Potency, µM (series often up to 57.5 µM), actives largely listed as inhibitors; further: nearly all actives have a fitted effect of over 60% in size
Target sequence (P00883 whole entry, looked up): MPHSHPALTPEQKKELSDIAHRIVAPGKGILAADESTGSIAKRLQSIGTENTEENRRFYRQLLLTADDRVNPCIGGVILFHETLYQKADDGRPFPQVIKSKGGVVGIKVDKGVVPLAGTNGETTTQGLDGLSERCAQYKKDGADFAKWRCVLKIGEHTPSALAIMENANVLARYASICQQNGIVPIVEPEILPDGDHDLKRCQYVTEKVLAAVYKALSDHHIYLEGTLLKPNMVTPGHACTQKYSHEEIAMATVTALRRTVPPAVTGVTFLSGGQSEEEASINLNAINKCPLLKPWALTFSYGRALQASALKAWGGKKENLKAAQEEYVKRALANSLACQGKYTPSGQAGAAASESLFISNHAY
GAPDH coupling: qHTS Assay for Inhibitors of Fructose-1,6-bisphosphate Aldolase from Giardia Lamblia: Coupling assay counterscreen confirmation. shares compounds with Giardia FBPA inh-1. GAPDH coupling enzyme counterscreen, biochemical, qHTS. Potency, µM (doses to about 57.5 µM), most hits filed as inhibitors. hit rate 6% among 1,500; further: nearly all actives have a fitted effect of over 55% in size
Numbers stand for hits; [ ] = dose if it differs, or a comment. Most compounds without a hit are left out; they make up all but 3.6% or so of the library. The call rests on the fitted dose curve; in most records, active means well fitted curve in the direction sought with a large enough effect; inconclusive means small, poorly fitted or top-dose-only effect, or another doubt; inactive means no such curve, though single readings can be large; an effect the other way counts as inactive or inconclusive.

For O=c1ccc2c(-c3ccccc3)c3ccc(O)cc3oc-2c1 the results were Sm TGR inh 8.91µM, AmpC inh detg inactive, Giardia FBPA inh-1 14.1µM, AmpC no deterg inactive, Giardia growth inconclusive, Mammal cell tox inactive, Giardia FBPA inh-2 inactive, Rabbit aldolase inactive and GAPDH coupling inactive.
Screening Cc1ccc(-n2cc(C(=O)Oc3cccc(C)c3)c3ccccc3c2=O)cc1 returned Sm TGR inh inactive and AmpC inh detg inactive.
`CC(=O)C1=C(C)N(Cc2ccco2)C(=O)N[C@@H]1c1ccccc1` gave Giardia FBPA inh-1 inactive.
For Cc1cccc(NC(=O)CCCn2c(=S)[nH]c3ccccc3c2=O)c1 the results were Sm TGR inh inactive, AmpC inh detg inactive, Giardia FBPA inh-1 inactive and AmpC no deterg inconclusive.
O=C1/C(=C/c2ccco2)SC(=S)N1c1cccnc1 was read as Sm TGR inh 14µM, AmpC inh detg inactive, Giardia FBPA inh-1 8.9µM, AmpC no deterg inactive, Giardia growth inconclusive, Mammal cell tox inactive, Giardia FBPA inh-2 inactive, Rabbit aldolase inactive and GAPDH coupling inactive.
CCC(C)(C)C(=O)O[C@H]1C[C@@H](C)C=C2C=C[C@H](C)[C@H](CC[C@@H]3C[C@@H](O)CC(=O)O3)[C@H]21 was read as Sm TGR inh inactive, AmpC inh detg inconclusive, Giardia FBPA inh-1 inactive and AmpC no deterg inactive.
For O=C(C1CCCN(Cc2ccccc2[N+](=O)[O-])C1)N1CCCC1 (stereo unspecified) the results were Sm TGR inh inactive, AmpC inh detg inactive, Giardia FBPA inh-1 28.2µM, AmpC no deterg inactive, Giardia growth inconclusive, Mammal cell tox inactive, Giardia FBPA inh-2 inactive, Rabbit aldolase inactive and GAPDH coupling inactive.
Screening CCSC1=N/C(=C\c2ccc(-c3ccccc3[N+](=O)[O-])o2)C(=O)S1 returned Sm TGR inh inactive, AmpC inh detg inactive, Giardia FBPA inh-1 inconclusive, AmpC no deterg inactive, Giardia growth inactive, Mammal cell tox inactive, Giardia FBPA inh-2 inactive, Rabbit aldolase inactive and GAPDH coupling inactive.
O=[N+]([O-])c1ccc(Sc2cccc[n+]2[O-])c2nonc12 was read as Sm TGR inh 0.282µM, AmpC inh detg inactive, Giardia FBPA inh-1 0.354µM, AmpC no deterg inactive, Giardia growth 2µM, Mammal cell tox 2.24µM, Giardia FBPA inh-2 6.31µM, Rabbit aldolase 15.8µM and GAPDH coupling 6.31µM.
`N#CC(C#N)=C1C(=O)N(CCN2CCCCC2)c2ccccc21` gave Sm TGR inh inactive, AmpC inh detg inactive, Giardia FBPA inh-1 inconclusive and AmpC no deterg inactive.
`COc1ccc(OC)c(S(=O)(=O)NNC(=S)Nc2ccc3c(c2)OCO3)c1` gave Sm TGR inh inactive, AmpC inh detg inactive, Giardia FBPA inh-1 8.9µM, AmpC no deterg inactive, Giardia growth inactive, Mammal cell tox inactive, Giardia FBPA inh-2 inactive, Rabbit aldolase inactive and GAPDH coupling inactive.
Oc1ccc(C2C[C@H]3CC[C@@H]2C3)cc1O (stereo partly specified) was read as Sm TGR inh 1µM, AmpC inh detg inactive, Giardia FBPA inh-1 28µM, AmpC no deterg inactive, Giardia growth inactive, Mammal cell tox inactive, Giardia FBPA inh-2 14µM, Rabbit aldolase 32µM and GAPDH coupling 32µM.
`CCN(CCCCO)c1nc(C)nc2c1c(C)c(C)n2-c1c(C)cc(C)cc1C` gave Giardia FBPA inh-1 inactive.
`CCOc1ccccc1Nc1nnc(SCC(=O)Nc2cccc(S(=O)(=O)NC3=NCCCCC3)c2)s1` gave Sm TGR inh inactive, AmpC inh detg inactive, Giardia FBPA inh-1 inactive and AmpC no deterg inactive.
N#C/C(=C(/O)COC(=O)c1cccnc1Cl)c1nc2ccccc2[nH]1 was read as Sm TGR inh inactive, AmpC inh detg inactive, Giardia FBPA inh-1 18µM, AmpC no deterg inactive, Giardia growth inactive, Mammal cell tox inactive, Giardia FBPA inh-2 inactive, Rabbit aldolase inactive and GAPDH coupling inactive.

Compound activity from PubChem BioAssay.
